Here are results for 26 molecules from the supplement of paper PMC6522484.

± gives the standard deviation of the averaged measurements.

Test [1] relates to DLD1. In words: cell viability (CellTiter-Glo) relative to plate median (fraction of plate median); higher = more viable cells. The note with it: 5 µM; treatment time 24 h; reporter: 7TFP. The essentials:
(§1)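 Signals from firefly luciferase or CellTiterGlo readouts were normalised well by well to the plate median using webcellHTS2, additively and with no log transformation. They came from colorectal cancer cell lines stably holding lentiviral TCF/Wnt firefly luciferase reporters (7TFP or TCF4/Wnt), treated with library compounds at a final 5 µM for 24 h. The mean of two independent replicates is given.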
(ATP-based viability assays read luminescence as a measure of living cells.)

A further test has as its system HCT116. Described as above. The note with it: 5 µM; treatment time 24 h; reporter: TCF4/Wnt. The essentials:
as §1

Test [2] deals with SW480. The test is described as above. The note with it: 5 µM; treatment time 24 h; reporter: 7TFP. The essentials: as §1
Test [3] has as its system DLD1. The test is described as follows: TCF/Wnt firefly luciferase reporter signal relative to plate median (fraction of plate median); higher = higher Wnt reporter signal. Conditions: 5 µM; treatment time 24 h; reporter: 7TFP. The essentials:
as §1

The subject of test [4] is SW480. The test is described as above. Conditions: 5 µM; treatment time 24 h; reporter: 7TFP. The essentials:
as §1

Take `CC=CC(=O)N(CC)c1ccccc1C`: the cell viability in the test on DLD1 [1] amounted to 0.931 ± 0.093; in the test with HCT116, 1.05 ± 0.028; in the test on SW480 [2] it was 1.01 ± 0.021. The figures for the “TCF/Wnt firefly luciferase reporter signal” value in the test on DLD1 [3] and in the test on SW480 [4] were 0.953 ± 0.081 and 0.8525 ± 0.0078, respectively.
In the same order, the values of `C=C1C(=O)C[C@@H]2[C@@H]3CC[C@@H](C(=O)O)[C@@]12CC3(C)C` [Terrecyclic Acid A] are 0.873 ± 0.051, 0.919 ± 0.047, 0.974 ± 0.022, 0.957 ± 0.1 and 0.961 ± 0.044.
In the same order, the values of `CO/N=C(\C(=O)N[C@@H]1C(=O)N2C(C(=O)O)=C(COC(C)=O)CS[C@H]12)c1csc(N)n1` are 1.03 ± 0.035, 1.07, 0.969 ± 0.031, 1.01 ± 0.11 and 0.856 ± 0.074.
For `CC(=O)N[C@@H](Cc1c[nH]c2ccccc12)C(=O)O` the same measures were 0.953 ± 0.0014, 0.955 ± 0.093, 0.985 ± 0.021, 0.905 ± 0.1 and 0.961 ± 0.016.
With `CC(=O)N1CCCC(N)C1=O` (stereo not given) [N-Acetyl-3-amino-2-piperidinon], the cell viability with DLD1 [1] was 0.974 ± 0.079; in the test with HCT116 it was 0.871 ± 0.021; with SW480 [2], 0.946 ± 0.015. In addition, the “TCF/Wnt firefly luciferase reporter signal” value in the test on DLD1 [3] is 0.821 ± 0.13; with SW480 [4] it was 0.851 ± 0.044.
In the same order, the values of `COc1cccc(O)c1O` are 0.938 ± 0.059, 0.905 ± 0.11, 0.942 ± 0.0028, 0.96 ± 0.099 and 0.978 ± 0.088.
In the same order, the values of `COc1cc(O)c2c(=O)cc(C)oc2c1CC=C(C)C` are 1.04 ± 0.057, 1.06 ± 0.078, 1.04 ± 0.035, 0.91 ± 0.04 and 0.991 ± 0.15.
In the same order, the values of `NC(=O)C(c1ccccc1)(c1ccccc1)[C@@H]1CCN(CCc2ccc3c(c2)CCO3)C1` are 0.873 ± 0.067, 0.983 ± 0.0042, 0.947 ± 0.03, 1.03 ± 0.094 and 1.005 ± 0.0071.
Turning to `C[C@]12CCC(=O)C=C1CC[C@@H]1[C@@H]2[C@@H](O)C[C@@]2(C)[C@H]1CC[C@]2(O)C(=O)COP(=O)(O)O`, the cell viability in the test with DLD1 [1] turned out to be 0.949 ± 0.0099; in the test on HCT116, 0.974 ± 0.065; with SW480 [2], 0.969 ± 0.03. For the same molecule, the figures for the “TCF/Wnt firefly luciferase reporter signal” value in the test with DLD1 [3] and in the test with SW480 [4] were 1.01 ± 0.025 and 1.07 ± 0.014, respectively.
`COc1ccc(-c2cc(C(F)F)nn2-c2ccc(S(N)(=O)=O)cc2)cc1F`: the cell viability in the test on DLD1 [1] came to 0.869 ± 0.086; with HCT116, 1.01 ± 0.014; in the test with SW480 [2], 1.04 ± 0.057. Further, the results for the “TCF/Wnt firefly luciferase reporter signal” value in the test with DLD1 [3] and in the test on SW480 [4] were 0.983 ± 0.025 and 0.995 ± 0.078, respectively.
On to `CC(C)c1ncc(Cc2ccccc2)[nH]c1=O` [Phevalin], for which the cell viability in the test on DLD1 [1] was 1.14 ± 0.22; with HCT116, 1.07 ± 0.014; in the test on SW480 [2], 1.004 ± 0.0078. In addition, the results for the “TCF/Wnt firefly luciferase reporter signal” value with DLD1 [3] and in the test with SW480 [4] were 0.982 ± 0.019 and 0.922 ± 0.12, respectively.
For `COc1cc(C)c(C(=O)Oc2cc(C)c(C(=O)O)c(O)c2C)c(OC)c1C` the same measures were 0.961 ± 0.033, 1.025 ± 0.0071, 0.987 ± 0.047, 0.953 ± 0.034 and 1 ± 0.099.
In the same order, the values of `Nc1ccccc1C(=O)CC(N)C(=O)O` (stereo not given) are 1.01, 1.05 ± 0.1, 0.994 ± 0.023, 1.31 ± 0.05 and 1.08 ± 0.014.
For `Oc1ccc(O)cc1` the same measures were 0.839 ± 0.11, 0.856 ± 0.022, 0.959 ± 0.1, 1.14 ± 0.14 and 1.04 ± 0.2.
Regarding `CC(=O)OC1CCC2(C)C(=CCC3C2CCC2(C)C(C(C)CCCC(C)C)CCC32)C1` (stereo not given), the cell viability in the test on DLD1 [1] was determined as 1.04 ± 0.021; in the test with HCT116 it was 1.05 ± 0.12; in the test on SW480 [2], 0.964 ± 0.051. Besides, the “TCF/Wnt firefly luciferase reporter signal” value in the test on DLD1 [3] was 1.11 ± 0.19; in the test with SW480 [4], 1.11 ± 0.15.
Regarding `COc1cc(O)c(C(=O)/C=C/c2ccc(O)c(OC)c2)c(OC)c1`, the figures for the cell viability with DLD1 [1], in the test on HCT116 and in the test with SW480 [2] were 1.025 ± 0.0071, 1.03 ± 0.083 and 1.1 ± 0.071, respectively. Besides, the “TCF/Wnt firefly luciferase reporter signal” value in the test on DLD1 [3] is 0.882 ± 0.11; in the test with SW480 [4] it was 0.894 ± 0.037.
`Clc1ccc(COC(Cn2ccnc2)c2ccc(Cl)cc2Cl)c(Cl)c1` (stereo not given): the figures for the cell viability in the test with DLD1 [1], with HCT116 and with SW480 [2] were 0.964 ± 0.042, 1.01 ± 0.014 and 0.973 ± 0.0099, respectively. For the same molecule, the entries for the “TCF/Wnt firefly luciferase reporter signal” value in the test on DLD1 [3] and in the test on SW480 [4] were 1.04 ± 0.11 and 1.04 ± 0.12, respectively.
In the same order, the values of `O=C(O)Cc1ccccc1Nc1c(Cl)cccc1Cl` are 0.955 ± 0.078, 0.938 ± 0.037, 0.96 ± 0.032, 0.95 ± 0.05 and 0.848 ± 0.13.
For `CN(C)/N=N/c1[nH]cnc1C(N)=O` the same measures were 0.982 ± 0.015, 0.986 ± 0.02, 0.971 ± 0.0099, 1.06 ± 0.11 and 1.06 ± 0.11.
In the same order, the values of `Nc1nc2[nH]cnc2c(=S)[nH]1` are 0.706 ± 0.016, 0.761 ± 0.037, 0.828 ± 0.11, 0.752 ± 0.033 and 0.799 ± 0.025.
On to `COC1=CC(=O)C(O)=C/C1=C\C=C\c1ccccc1`, for which the results for the cell viability with DLD1 [1], with HCT116 and with SW480 [2] were 1 ± 0.013, 1.06 ± 0.12 and 1 ± 0.057, respectively. The “TCF/Wnt firefly luciferase reporter signal” value was determined as 1.1 ± 0.064 with DLD1 [3] and 0.905 ± 0.1 with SW480 [4].
For `Cc1ncc(C[n+]2csc(CCO)c2C)c(N)n1` the same measures were 0.981 ± 0.041, 0.978 ± 0.088, 1.005 ± 0.0071, 0.926 ± 0.011 and 0.946 ± 0.02.
Take `Cc1cc(=O)oc2c(O)c(O)ccc12`: the figures for the cell viability with DLD1 [1], in the test on HCT116 and with SW480 [2] were 0.961 ± 0.17, 0.943 ± 0.03 and 0.925 ± 0.044, respectively. Besides, the “TCF/Wnt firefly luciferase reporter signal” value with DLD1 [3] worked out at 0.869 ± 0.08; in the test on SW480 [4], 0.944 ± 0.0071.
As to `O=C(COc1ccc(Cl)cc1)N1CCN(Cc2ccc3c(c2)OCO3)CC1`, the cell viability in the test on DLD1 [1] is 0.9755 ± 0.0064; with HCT116 it was 0.893 ± 0.03; with SW480 [2], 1.035 ± 0.0071. Further, the “TCF/Wnt firefly luciferase reporter signal” value in the test with DLD1 [3] worked out at 0.865 ± 0.18; in the test on SW480 [4], 0.921 ± 0.018.
For `CC(=O)O[C@]1(C(C)=O)CC[C@H]2[C@@H]3C=C(Cl)C4=CC(=O)[C@@H]5C[C@@H]5[C@]4(C)[C@H]3CC[C@@]21C` the same measures were 1 ± 0.035, 0.96 ± 0.086, 0.948 ± 0.0028, 0.81 ± 0.052 and 0.923 ± 0.22.
In the same order, the values of `CCOC(=O)C(C)(C)Oc1ccc(Cl)cc1` are 1.01 ± 0.021, 0.981 ± 0.0071, 0.971 ± 0.055, 1.24 ± 0.021 and 1.04 ± 0.035.
